Test results published in PubChem BioAssay (Tox21).
Where “and” joins values, the source holds several entries; their conditions need not be identical. Identical values can stand only once. Results filed as inconclusive are left out. A call without a number means that no potency is given here. Some structures have more than one record in an assay (separate samples or runs), and their calls can disagree. Calls of active or inactive are those of the source. Unless noted, calls follow the shape of the dose curve; as a rule, active = well fitted curve in the direction sought with a large enough effect in the repeat runs; inconclusive = weak or mixed curves; inactive = no such curve, though single readings can be large; an effect the other way counts as inactive or inconclusive.

Assays:
[1] = qHTS assay to identify small molecule agonists of the peroxisome proliferator-activated receptor delta (PPARd) signaling pathway - cell viability counter screen (AID 743211); also: nearly all actives have a fitted effect of over 55% in size; also: potency is read from the fitted curve at half-maximal effect
In short: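 qHTS cell viability: PPARd-bla HEK293H; 17 h cpd, 37C; CellTiter-Glo, luminescence at 30 min RT.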

[2] = target: Peroxisome proliferator-activated receptor delta (Homo sapiens) (UniProt Q03181); test: qHTS assay to identify small molecule agonists of the peroxisome proliferator-activated receptor delta (PPARd) signaling pathway (AID 743212; calls by dose curve)
Sequence of Peroxisome proliferator-activated receptor delta (Homo sapiens) (Q03181 whole entry, looked up): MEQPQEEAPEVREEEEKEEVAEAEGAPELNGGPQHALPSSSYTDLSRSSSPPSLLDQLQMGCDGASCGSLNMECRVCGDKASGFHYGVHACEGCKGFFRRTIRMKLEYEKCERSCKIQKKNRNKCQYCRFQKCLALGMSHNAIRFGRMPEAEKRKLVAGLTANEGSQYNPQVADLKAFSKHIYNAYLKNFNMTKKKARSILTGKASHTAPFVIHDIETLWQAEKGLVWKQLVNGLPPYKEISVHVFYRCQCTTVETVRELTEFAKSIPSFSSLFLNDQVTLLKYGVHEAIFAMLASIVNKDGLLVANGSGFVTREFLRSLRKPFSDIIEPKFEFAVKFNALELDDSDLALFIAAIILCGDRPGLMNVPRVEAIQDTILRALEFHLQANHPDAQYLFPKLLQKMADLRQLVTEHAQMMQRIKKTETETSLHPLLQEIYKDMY
In short: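 Steps: seed PPARd-bla HEK293H cells; incubate 5 h, 37 C, 5% CO2; add compounds in DMSO; incubate, 37 C; add LiveBLAzer B/G FRET substrate; hold 2 h at room temperature; measure fluorescence.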

[3] = qHTS assay to identify small molecule antagonists of the peroxisome proliferator-activated receptor delta (PPARd) signaling pathway - cell viability counter screen (AID 743213); also: nearly all actives have a fitted effect of over 50% in size; also: potency is read from the fitted curve at half-maximal effect
In short: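 PPARd-bla HEK293H cells (3000/well) got compound plus 300 nM L165041 agonist for 17 h at 37 C. Viability in the same wells came from CellTiter-Glo luminescence after 30 min at room temperature.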

[4] = target: Bile acid receptor (Homo sapiens) (UniProt Q96RI1); test: qHTS assay to identify small molecule antagonists of the farnesoid-X-receptor (FXR) signaling pathway (AID 743217; active = well fitted inhibition curve with a large enough effect in the signal ratio in the repeat runs, not every such curve was filed as active; the % refers to the signal ratio)
Sequence of Bile acid receptor (Homo sapiens) (Q96RI1 whole entry, looked up): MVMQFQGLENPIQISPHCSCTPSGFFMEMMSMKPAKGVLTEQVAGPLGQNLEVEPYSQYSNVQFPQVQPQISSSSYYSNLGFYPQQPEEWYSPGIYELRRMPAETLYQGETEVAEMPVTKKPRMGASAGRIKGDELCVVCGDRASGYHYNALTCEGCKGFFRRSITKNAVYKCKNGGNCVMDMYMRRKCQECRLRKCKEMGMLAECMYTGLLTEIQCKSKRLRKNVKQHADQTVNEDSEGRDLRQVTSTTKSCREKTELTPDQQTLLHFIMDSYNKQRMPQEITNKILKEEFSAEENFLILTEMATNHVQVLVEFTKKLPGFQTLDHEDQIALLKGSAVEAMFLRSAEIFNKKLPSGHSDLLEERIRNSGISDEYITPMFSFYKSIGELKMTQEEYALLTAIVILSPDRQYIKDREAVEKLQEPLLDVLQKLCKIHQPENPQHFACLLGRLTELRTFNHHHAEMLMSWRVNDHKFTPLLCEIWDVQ
In short: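 Read-out: beta-lactamase FRET fluorescence (LiveBLAzer B/G substrate, 2 h, room temperature) in GeneBLAzer FXR-UAS-bla HEK 293T cells. Compounds were co-dosed with 50 uM chenodeoxycholic acid (final) and incubated 16 h at 37 °C.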

[5] = qHTS assay to identify small molecule agonists of the farnesoid-X-receptor (FXR) signaling pathway - cell viability counter screen (AID 743218); also: nearly all actives have a fitted effect of over 45% in size
In short: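 Luminescence from CellTiter-Glo, read after 30 min at RT, reports viability of GeneBLAzer FXR-UAS-bla HEK 293T cells treated 16 h with compounds in the wells used for the beta-lactamase reporter.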

[6] = target: Bile acid receptor (Homo sapiens) (UniProt Q96RI1); test: qHTS assay to identify small molecule agonists of the farnesoid-X-receptor (FXR) signaling pathway (AID 743220; active = well fitted activation curve with a large enough effect in the signal ratio in the repeat runs, not every such curve was filed as active; the % refers to the signal ratio)
In short: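 FXR-UAS-bla HEK 293T cells carrying a UAS-driven beta-lactamase reporter were plated for 5 h at 37C/5% CO2, then exposed to DMSO-dissolved Tox21 10K compounds for 16 h at 37C. A LiveBLAzer B/G FRET substrate was loaded for 2 h at room temperature before fluorescence reading.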

[7] = qHTS assay to identify small molecule antagonists of the farnesoid-X-receptor (FXR) signaling pathway - cell viability counter screen (AID 743221; active = well fitted cell-killing curve with a large enough effect in the repeat runs, not every such curve was filed as active; also: nearly all actives have a fitted effect of over 50% in size)
In short: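 After a 5 h settling period, FXR-bla HEK 293T cells receive compound and chenodeoxycholic acid (50 uM final) and incubate 16 h at 37 C; CellTiter-Glo luminescence, read after 30 min at room temperature, reports cell viability.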

[8] = target: Vitamin D3 receptor (Homo sapiens) (UniProt P11473); test: qHTS assay to identify small molecule agonists of the vitamin D receptor (VDR) signaling pathway (AID 743222; calls by dose curve)
Sequence of Vitamin D3 receptor (Homo sapiens) (P11473 whole entry, looked up): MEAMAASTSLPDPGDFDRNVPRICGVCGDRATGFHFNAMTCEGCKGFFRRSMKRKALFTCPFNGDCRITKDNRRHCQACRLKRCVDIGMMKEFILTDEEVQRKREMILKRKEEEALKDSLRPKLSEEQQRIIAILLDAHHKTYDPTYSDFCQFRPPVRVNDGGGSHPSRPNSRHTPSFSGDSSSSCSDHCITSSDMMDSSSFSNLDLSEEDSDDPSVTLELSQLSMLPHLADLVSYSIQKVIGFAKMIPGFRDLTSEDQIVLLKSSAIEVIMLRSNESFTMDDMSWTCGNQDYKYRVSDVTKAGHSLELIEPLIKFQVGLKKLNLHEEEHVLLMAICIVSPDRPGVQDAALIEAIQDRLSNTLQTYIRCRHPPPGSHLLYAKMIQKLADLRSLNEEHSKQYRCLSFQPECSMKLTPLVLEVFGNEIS
In short: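 Beta-lactamase reporter readout (LiveBLAzer B/G FRET, 2 h RT) in VDR-bla cells after 16 h compound treatment at 37C, 5% CO2; cells pre-incubated 4 h before pin transfer of DMSO solutions.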

[9] = target: Vitamin D3 receptor (Homo sapiens) (UniProt P11473); test: qHTS assay to identify small molecule antagonists of the vitamin D receptor (VDR) signaling pathway (AID 743223; active = well fitted inhibition curve with a large enough effect in the signal ratio in the repeat runs, not every such curve was filed as active; the % refers to the signal ratio)
In short: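 Reporter line VDR-bla; stimulus 1alpha,25-(OH)2 vitamin D3, 3 nM final; compound co-addition, 16 h 37C/5% CO2; LiveBLAzer B/G substrate 2 h RT; fluorescence intensity.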

[10] = qHTS assay to identify small molecule agonists of the vitamin D receptor (VDR) signaling pathway - cell viability counter screen (AID 743224); also: nearly all actives have a fitted effect of over 50% in size; also: potency is read from the fitted curve at half-maximal effect
In short: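 Cytotoxicity counter screen: VDR-bla cells, 16 h compound exposure at 37C, 5% CO2; CellTiter-Glo luminescence, 30 min RT, same wells as bla read.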

[11] = qHTS assay to identify small molecule antagonists of the vitamin D receptor (VDR) signaling pathway - cell viability counter screen (AID 743225); also: nearly all actives have a fitted effect of over 50% in size
In short: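 Parallel cytotoxicity test: VDR-UAS-bla HEK 293T, 3 nM (final) 1-alpha,25-dihydroxyvitamin D3 with test compound, 16 h, 37C. Endpoint is CellTiter-Glo luminescence in the same wells.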

[12] = qHTS assay to identify small molecule agonists of the NFkB signaling pathway (AID 1159509; active = well fitted curve in the direction sought with a large enough effect in the signal ratio in the repeat runs, not every such curve was filed as active; the % refers to the signal ratio; also: series mostly up to about 61 µM)
In short: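 Readout: FRET fluorescence, 405 nm excitation, 460/530 nm emission; beta-lactamase expression disrupts FRET. Cells: ME-180 stably carrying NF-kB-driven bla reporter. Compound exposure 5 hr, 37 C, 5% CO2.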

[13] = qHTS assay to identify small molecule agonists of the NFkB signaling pathway - cell viability counter screen (AID 1159515; calls by dose curve; also: series mostly up to about 61 µM; nearly all actives have a fitted effect of over 55% in size)
In short: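 ME-180 NFkB-bla cells, 2,000/well; overnight attach; compound 5 hr, 37 C/5% CO2; LiveBLAzer substrate 1.5 hr RT; then CellTiter-Glo in same wells, 30 min RT, luminescence read.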

[14] = qHTS assay to identify small molecule agonists of the endoplasmic reticulum stress response signaling pathway - cell viability counter screen (AID 1159517; calls by dose curve)
In short: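 After overnight attachment, ESRE-bla HeLa cells were treated with Tox21 library compounds for 5 hr. CellTiter-Glo luminescence, read 30 min post-addition at room temperature, reported viability.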

[15] = qHTS assay to identify small molecule antagonists of the retinoid-related orphan receptor gamma (ROR-gamma) signaling pathway - cell viability counter screen (AID 1159520); also: nearly all actives have a fitted effect of over 50% in size
In short: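 Cytotoxicity was read from cellular ATP (CellTiter-Glo luminescence) after 16 hr at 37 C with 1 uM doxycycline induction. The inducer was added 2 hr after compound transfer to Tet-on ROR gamma CHO cells.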

[16] = qHTS assay to identify small molecule agonists of the AP-1 signaling pathway - cell viability counter screen (AID 1159525; calls by dose curve; also: nearly all actives have a fitted effect of over 55% in size)
In short: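 Intracellular ATP by Cell Titer Glo luminescence (30 min, RT) in the same ME-180 AP-1-bla wells after the 5 h compound exposure at 37 °C. Normalised to tetra n-octyl ammonium bromide and DMSO controls.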

[17] = qHTS assay to identify small molecule agonists of the AP-1 signaling pathway (AID 1159526; calls by dose curve)
[18] = qHTS assay to identify small molecule agonists of the endoplasmic reticulum stress response signaling pathway (AID 1159516; active = well fitted activation curve with a large enough effect in the signal ratio in the repeat runs, not every such curve was filed as active; the % refers to the signal ratio)
In short: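 HeLa ESRE-bla reporter line; cpd 5 h, 37 C/5% CO2; LiveBLAzer B/G FRET substrate 2 h RT; ex 405, em 460/530 nm.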

[19] = target: Nuclear receptor ROR-gamma (Homo sapiens) (UniProt P51449); test: qHTS assay to identify small molecule antagonists of the retinoid-related orphan receptor gamma (ROR-gamma) signaling pathway (AID 1159521; also: nearly all actives have a fitted effect of over 50% in size; also: potency is read from the fitted curve at half-maximal effect)
In short: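 Decreased RORE-driven luciferase luminescence indicates antagonism. Tet-on RORγ CHO cells received compound, then 1 uM final doxycycline 2 h later; signal read after 16 h incubation.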

[20] = target: Peroxisome proliferator-activated receptor delta (Homo sapiens) (UniProt Q03181); test: qHTS assay to identify small molecule antagonists of the peroxisome proliferator-activated receptor delta (PPARd) signaling pathway (AID 743215; active = well fitted inhibition curve with a large enough effect in the signal ratio in the repeat runs, not every such curve was filed as active; the % refers to the signal ratio;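 also: cells stimulated with agonist L165041 at 300 nM final during compound exposure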; also: potency is read from the fitted curve at half-maximal effect)
In short: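 HEK293H GeneBLAzer PPARd UAS-bla reporter cells; cpd + L165041 300 nM final, 17 h 37 C; LiveBLAzer B/G FRET substrate 2 h RT; fluorescence intensity read-out. Antagonist mode.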

SMILES	Potency [1]	Potency [2]	Potency [3]	Potency [4]	Potency [5]	outcome [6]	Potency [7]	outcome [8]	outcome [9]	Potency [10]	Potency [11]	outcome [12]	Potency [13]	Potency [14]	Potency [15]	Potency [16]	outcome [17]	outcome [18]	Potency [19]	Potency [20]
CCc1cccc(CC)c1N(COC)C(=O)CCl	inactive	inactive	inactive	inactive	inactive	inactive	inactive	inactive	inactive	inactive	inactive	inactive	inactive	inactive	inactive	inactive	inactive	–	–	–
CCCCN(CCCC)N=O	inactive	–	inactive	inactive	inactive	inactive	inactive	–	–	inactive	inactive	inactive	inactive	inactive	inactive	inactive	inactive	inactive	–	–
Cc1ccc(N)c(N)c1	inactive	–	inactive	–	inactive	–	inactive	inactive	inactive	inactive	inactive	inactive	–	inactive	inactive	inactive	inactive	inactive	–	–
CCC(C)c1ccc(O)cc1 (stereo unspecified)	inactive	–	inactive	inactive	inactive	inactive	inactive	–	–	inactive	inactive	inactive	inactive	inactive	inactive	inactive	inactive	inactive	–	–
Nc1ccc(-c2ccc(N)c(N)c2)cc1N	inactive	inactive	–	inactive	inactive	inactive	inactive	inactive	–	inactive	inactive	inactive	inactive	inactive	inactive	inactive	–	–	27.2 µM (active)	–
CCCCN(CC)c1c([N+](=O)[O-])cc(C(F)(F)F)cc1[N+](=O)[O-]	inactive	inactive	inactive	–	inactive	–	inactive	inactive	inactive	inactive	inactive	inactive	inactive	inactive	inactive	inactive	inactive	–	inactive	inactive
NNC(N)=S	–	inactive	8.07 µM (active) and inactive	inactive	inactive	inactive	inactive	inactive	inactive	32.1 µM (active)	inactive	inactive	inactive	inactive	inactive	inactive	–	inactive	–	43.6 µM (active)
CCOC(=O)C(C)OC(=O)c1cc(Oc2ccc(C(F)(F)F)cc2Cl)ccc1[N+](=O)[O-] (stereo unspecified)	–	inactive	inactive	–	–	–	inactive	–	–	inactive	inactive	inactive	inactive	inactive	inactive	inactive	inactive	inactive	–	–
O=C1C=CC(=O)C=C1	inactive	–	inactive	–	–	–	inactive	–	–	inactive	inactive	inactive	inactive	–	–	inactive	inactive	–	–	–
O=[N+]([O-])c1ccc(O)c([N+](=O)[O-])c1	inactive	–	–	–	–	–	–	–	–	inactive	–	inactive	–	inactive	inactive	inactive	inactive	inactive	17.3 µM (active) and 17.2 µM (active)	–
CCC(CC)Nc1c([N+](=O)[O-])cc(C)c(C)c1[N+](=O)[O-]	inactive	inactive	inactive	inactive	inactive	inactive	inactive	inactive	inactive	inactive	inactive	inactive	inactive	inactive	inactive	inactive	–	–	inactive	–
CCOC(=S)S	–	–	29.3 µM (active)	inactive	inactive	–	inactive	–	–	24.5 µM (active) and 20.7 µM (active)	inactive	inactive	inactive	inactive	–	–	inactive	inactive	13.7 µM (active) and 16.3 µM (active)	–
c1ccc(P(c2ccccc2)c2ccccc2)cc1	inactive	inactive	inactive	–	inactive	–	inactive	inactive	inactive	inactive	inactive	inactive	inactive	inactive	inactive	inactive	inactive	–	inactive	–
N#Cc1cc(Br)c(O)c(Br)c1	inactive	inactive	–	inactive	–	inactive	inactive	–	–	inactive	–	inactive	–	inactive	inactive	inactive	inactive	inactive	27.3 µM (active) and 37.1 µM (active)	–
O=c1oc2ccccc2c(O)c1C(CC(O)c1ccc(-c2ccc(Br)cc2)cc1)c1ccccc1 (stereo unspecified)	inactive	–	inactive	inactive	inactive	–	inactive	–	–	inactive	–	inactive	inactive	–	inactive	inactive	–	–	57.9 µM (active)	–
CCC(C)(c1ccc(O)cc1)c1ccc(O)cc1	54.9 µM (active) and inactive	–	inactive	inactive	inactive	inactive	inactive	–	–	inactive	inactive	inactive	inactive	inactive	inactive	inactive	inactive	inactive	–	–
CCCCC(CC)COC(=O)Cl (stereo unspecified)	inactive	–	inactive	inactive	inactive	inactive	inactive	inactive	inactive	inactive	inactive	inactive	inactive	inactive	inactive	inactive	inactive	inactive	–	–
CCN(CC)C(=O)SCc1ccc(Cl)cc1	inactive	–	inactive	inactive	–	inactive	inactive	inactive	inactive	inactive	inactive	inactive	inactive	inactive	inactive	inactive	inactive	inactive	–	–
COP(=S)(OC)Oc1cc(Cl)c(Cl)cc1Cl	inactive	inactive	inactive	–	inactive	–	inactive	–	–	inactive	inactive	inactive	inactive	inactive	inactive	inactive	–	inactive	–	inactive
